Among the test systems are NCI-H226 lung; NCI-H322M lung; HOP-62 NSCLC; NCI-H460 lung; NCI-H522 lung; A549/ATCC NSCLC; 786-0 renal; COLO 205 colon; DU-145 prostate; K-562 leukemia; MALME-3M melanoma; MDA-MB-231 breast; RXF 393 renal; SF-268 CNS; SF-295 CNS; SF-539 CNS; UACC-257 melanoma; M14 melanoma; HOP-92 NSCLC.
What all share (experiment): NCI-60 one-dose screen, 48 h (100 = growth as untreated, 0 = no growth, -100 = all killed)
Common to all, as to conditions: 10 µM unless noted

About 83,000 compounds went through this panel and 20% of them were active in at least one assay; those are over-represented in the sample as a whole.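 Testing used 96-well plates and a 48-hour single-concentration exposure. Example: -40 means 40% of the starting cells died.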 Values without a mark were called inactive. Activity calls are given as the source filed them. How the source made its calls: active means growth percent below 10; inactive means the rest.

As to `N#CC1C(=O)SC2c3ccccc3C(=O)c3ccccc3C12` (stereo unspecified), the growth is 94.8% in the assay with NCI-H226 lung; 98.8% in the assay with NCI-H322M lung; 96.1% in the assay with HOP-62 NSCLC; 96.9% with NCI-H460 lung; 94.9% in the assay with NCI-H522 lung; 84.9% with A549/ATCC NSCLC. In addition, the growth in the assay with 786-0 renal was 96.8%; in the assay on COLO 205 colon, 107%; in the assay on DU-145 prostate it was 107%; in the assay with K-562 leukemia, 94.9%; in the assay on MALME-3M melanoma, 101%; in the assay with MDA-MB-231 breast, 98%. Besides, the growth was 101% with RXF 393 renal; 101% with SF-268 CNS; 113% in the assay on SF-295 CNS; 114% with SF-539 CNS; 101% in the assay on UACC-257 melanoma; 109% with M14 melanoma.

Consider `Cn1c2c(c3ccccc31)CCN1C[C@@H]3CCCC[C@H]3C[C@@H]21`, for which the growth in the assay with NCI-H226 lung was 32.3%; with HOP-62 NSCLC it was 40.7%; in the assay on NCI-H460 lung, 0.684% (active); in the assay with HOP-92 NSCLC, 33.4%; with NCI-H522 lung, 6.33% (active); with A549/ATCC NSCLC it was 23.1%. Moreover, the growth was -12.7% (active) in the assay on 786-0 renal; -59.2% (active) with COLO 205 colon; -49% (active) with DU-145 prostate; 12.9% in the assay with K-562 leukemia; 3.28% (active) in the assay on MALME-3M melanoma; 28.5% in the assay with MDA-MB-231 breast. The growth with RXF 393 renal is -24.4% (active); in the assay with SF-268 CNS it was 16.1%; in the assay on SF-295 CNS, -30.1% (active); in the assay on SF-539 CNS it was -1.74% (active); in the assay on UACC-257 melanoma, 55.4%; in the assay with M14 melanoma, -59.3% (active).

`Oc1c(Cl)c2ccccc2c2ccccc12`: the growth is 99.7% in the assay with NCI-H226 lung; 128% with HOP-62 NSCLC; 116% with NCI-H460 lung; 44.3% in the assay on NCI-H522 lung; 103% in the assay on A549/ATCC NSCLC; 109% with 786-0 renal. Further, the growth with COLO 205 colon was 113%; in the assay on DU-145 prostate, 102%; with K-562 leukemia, -12.5% (active); in the assay on MALME-3M melanoma, 123%; in the assay on MDA-MB-231 breast it was 95.5%; in the assay on RXF 393 renal, 116%. Moreover, the growth in the assay with SF-268 CNS is 104%; with SF-295 CNS it was 120%; with SF-539 CNS, 107%; with UACC-257 melanoma, 103%; with M14 melanoma, 108%.

Turning to `C=C(Cl)C(=NC(C)(C)C)Nc1ccccc1C`, the growth in the assay on NCI-H226 lung is 102%; with NCI-H322M lung, 109%; in the assay with HOP-62 NSCLC, 92.4%; in the assay on NCI-H460 lung, 106%; in the assay with HOP-92 NSCLC, 84.9%; with NCI-H522 lung it was 67.7%. Further, the growth is 111% in the assay on A549/ATCC NSCLC; 97.9% in the assay on 786-0 renal; 87.1% in the assay on DU-145 prostate; 19.8% in the assay on K-562 leukemia; 83.9% with MALME-3M melanoma; 91.3% in the assay with MDA-MB-231 breast. Moreover, the growth with RXF 393 renal is 103%; in the assay on SF-268 CNS it was 101%; in the assay on SF-295 CNS, 99.3%; with SF-539 CNS it was 99.3%; in the assay with UACC-257 melanoma, 100%; in the assay with M14 melanoma it was 85.1%.

`CCOC(=O)c1c(C)[nH]c(CO)c1C`: the growth in the assay on NCI-H226 lung was 114%; with NCI-H322M lung, 94.9%; with HOP-62 NSCLC, 93.9%; in the assay on NCI-H460 lung, 110%; in the assay with NCI-H522 lung, 84.3%; with A549/ATCC NSCLC, 90.7%. Moreover, the growth in the assay with 786-0 renal is 106%; in the assay with COLO 205 colon it was 104%; with DU-145 prostate it was 101%; in the assay with K-562 leukemia it was 101%; in the assay with MALME-3M melanoma, 91.1%; in the assay with MDA-MB-231 breast it was 104%. In addition, the growth in the assay with RXF 393 renal is 134%; in the assay with SF-268 CNS, 96.7%; with SF-295 CNS it was 95.1%; in the assay on SF-539 CNS, 104%; in the assay on UACC-257 melanoma, 94.2%; in the assay with M14 melanoma it was 95.5%.

`CCC(c1cccc(O)c1)C(CC)c1cccc(O)c1` (stereo unspecified): the growth with NCI-H226 lung was 82.7%; with NCI-H322M lung, 59.5%; with HOP-62 NSCLC, 83.8%; in the assay with NCI-H460 lung it was 59.4%; in the assay with HOP-92 NSCLC, 57%; with NCI-H522 lung, 56.3%. The growth in the assay with A549/ATCC NSCLC was 67.8%; in the assay on 786-0 renal, 74.8%; with COLO 205 colon, 61.9%; in the assay on DU-145 prostate, 86%; in the assay on K-562 leukemia, 17.1%; with MALME-3M melanoma it was 54.8%. Besides, the growth is 64.2% in the assay on MDA-MB-231 breast; 79.5% with RXF 393 renal; 63.7% in the assay on SF-268 CNS; 58.3% in the assay with SF-295 CNS; 39.1% in the assay with SF-539 CNS; 71.8% in the assay on UACC-257 melanoma. Besides, in the assay with M14 melanoma, the growth is 23.8%.

For the compound `CN=C(N)N/N=C(\C)c1ccc2c(c1)Cc1cc(/C(C)=N/NC(N)=NC)ccc1-2`, the growth with NCI-H226 lung was -61.2% (active); in the assay on HOP-62 NSCLC, -82.7% (active); in the assay on NCI-H460 lung it was -69.9% (active); in the assay on HOP-92 NSCLC it was 13.5%; in the assay on NCI-H522 lung, -35% (active); in the assay on A549/ATCC NSCLC, -17.6% (active). For the same compound, the growth with 786-0 renal is -49.7% (active); in the assay on COLO 205 colon, -67.1% (active); with DU-145 prostate it was -35.5% (active); in the assay with K-562 leukemia, -7.26% (active); with MALME-3M melanoma, -65.5% (active); in the assay with MDA-MB-231 breast, -33.8% (active). Further, the growth with RXF 393 renal was -21.2% (active); in the assay with SF-268 CNS, -61% (active); in the assay with SF-295 CNS it was -28.1% (active); with SF-539 CNS, -89% (active); in the assay with UACC-257 melanoma, 56.5%; in the assay with M14 melanoma, -85.7% (active).

For the origin of these results see PubChem BioAssay (NCI).
